# PubChem BioAssay (NCATS)
# Values joined by “and” are separate entries in the source; they are usually repeats but may differ in a detail not shown here. Identical values can stand only once. Inconclusive results are not listed. Where a call stands in place of a potency, no number is given. Active and inactive are the calls of the source. Calls come from the whole dose curve.
# Assay: Primary qHTS to identify inhibitors of SARS-CoV-2 cell entry (AID 1645846); note: nearly all actives have a fitted effect of over 45% in size
# Details: SARS-CoV-2 pseudovirus cell entry assay, luminescence; activity change, negative = inhibition: at 57.1 µM (top of the series) unless noted; series mostly up to 57.1 µM
# How it was run: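 HEK293-ACE2 (Expi293F, stable hACE2), 1500 cells/well, o/n 37C; cpd 23 nL pin, 1 h; MLV-PP w/ SARS-CoV-2-S (Wuhan-Hu-1, Δ19 C-term); 48 h 37C; Bright-Glo luminescence; normalized vs S-PP and bald PP.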
SMILES,Potency,"activity change, negative = inhibition"
CCCCCCCC/C=C/C(=O)O,inactive,–
O=C(O)/C=C(\CC(=O)O)C(=O)O,–,0.545%
CO[C@@]1(NC(=O)C(C(=O)O)c2ccc(O)cc2)C(=O)N2C(C(=O)O)=C(CSc3nnnn3C)CO[C@@H]21 (stereo partly specified),–,-1.77%
CCCNC(C)C(=O)Nc1c(C)csc1C(=O)OC (stereo unspecified),inactive,–
Cc1nnc(NS(=O)(=O)c2ccc(N)cc2)s1,–,4.32% and -12.1%
COc1ccc(NS(=O)(=O)c2ccc(N)cc2)nn1,inactive,–
